Assay results taken from PubChem BioAssay (NCATS).
Results filed as inconclusive are left out. A call without a number means that no potency is given here. Calls of active or inactive are those of the source. Calls follow the shape of the dose curve; as a rule, active = well fitted inhibition curve with a large enough effect; inconclusive = small, poorly fitted or top-dose-only effect; inactive = flat fitted curve, though single readings scatter.

Assay: Primary qHTS for inhibitors of nuclear receptor binding SET domain protein 2 (NSD2) in an isogenic RCH-ACV NSD2 p.E1099K mutant (9B) (AID 1645876); also: nearly all actives have a fitted effect of over 70% in size
Conditions: RCH-ACV (leukaemia line) NSD2 E1099K (9B) viability, CellTiter-Glo, 72 h; series mostly up to 44.9 µM

Compound | Potency | activity change, negative = viability loss
C=C1CC2C3(C)C(O)CC(=O)C(C)(C)C3C(OC(C)=O)C(OC(C)=O)C2(C)C2C(=O)OC(C)(C(=O)OC)C(=O)C12C (stereo unspecified) | inactive | 
OCCc1ccc(O[C@@H]2O[C@H](CO)[C@@H](O)[C@H](O)[C@H]2O)c(O)c1 | inactive | 
C/C(=C/CO)CC[C@@H]1[C@@]2(C)CCC[C@](C)(C(=O)O)C2CC[C@@]1(C)O (stereo partly specified) | inactive | 
CC1=C2[C@@H]([C@H](C)CC[C@H]2/C=C(\C)C(=O)O)[C@H](O)C1 | inactive | 
COC12CC3C(C(C)C1=CC(=O)O2)C(O)C(OC(C)=O)C1C(C)(C)C(OC(C)=O)CCC31C (stereo unspecified) | inactive | 
CC(=O)OC1C(O)CC(O[C@@H]2O[C@H](CO)[C@@H](O)[C@H](O)[C@H]2O)C2CCC3C(=O)OC(c4ccoc4)CC3(C)C21 (stereo partly specified) | inactive | 
COc1cc(C[C@H]2COC(=O)[C@@H]2Cc2ccc(O)c(OC)c2)ccc1O | inactive | 
CC1=CC(=O)C[C@H]2[C@@H]1CC[C@@H](C)[C@]21CO[C@H](c2ccoc2)C1=O | inactive | 
C=C1CC/C=C(/CO)C(=O)C[C@@H]2[C@@H]1CC2(C)C | inactive | 
CCOc1c2c(c(OCC)c3ccccc13)C(=O)N(c1ccc(CC(=O)NS(=O)(=O)c3ccccc3)cc1)C2 | inactive | 
O=C(/C=C/c1ccc(O)cc1)OC[C@]12O[C@H]1[C@@H](O)[C@@H]1C=CO[C@@H](O[C@@H]3O[C@H](CO)[C@@H](O)[C@H](O)[C@H]3O)[C@@H]12 | inactive | 
CC(C)C(C#N)O[C@@H]1O[C@H](CO[C@@H]2OC[C@](O)(CO)[C@H]2O)[C@@H](O)[C@H](O)[C@H]1O (stereo partly specified) | inactive | 
C=C1[C@H]2[C@H](O[C@@H]3O[C@H](COC(=O)/C=C/c4cc(OC)c(O)c(OC)c4)[C@@H](O)[C@H](O)[C@H]3O)OC=C(C(=O)O)[C@H]2C[C@@H]1O | inactive | 
CC1(C)CC2C3=CCC4C5(C)CCC(OC6OC(C(=O)O)C(O)C(O)C6OC6OC(CO)C(O)C(O)C6OC6OC(CO)C(O)C(O)C6O)C(C)(CO)C5CCC4(C)C3(C)CCC2(C)C(OC2OCC(O)C(OC3OC(CO)C(O)C(O)C3O)C2O)C1O (stereo unspecified) |  | -1.65% [at 9.23 µM] (inactive)
CCC[C@@H]1C[C@@H](C(=O)N[C@H](C(C)Cl)[C@H]2O[C@H](SC)[C@H](O)[C@@H](O)[C@H]2O)N(C)C1 (stereo partly specified) | inactive | 
CC1CCC(=O)CC(O)C(O)CC(=O)O1 (stereo unspecified) | inactive | 

Compound | Potency | activity change, negative = viability loss
CC(O)C(O)/C=C/C=C/C(=O)O[C@@H]1C=C2COC(=O)[C@]2(O)[C@@]2(C)CCCC(C)(C)C12 (stereo partly specified) | inactive | 
COC1=CC(=O)O[C@@H](CCc2ccccc2)[C@@H]1O | inactive | 
COc1ccc2c(c1)OC[C@]1(O)c3cc4c(cc3O[C@H]21)OCO4 | inactive | 
Cc1nnc(C(C)C)n1C1CC2CCC(C1)N2CCC(NC(=O)C1CCC(F)(F)CC1)c1ccccc1 (stereo unspecified) | inactive | 
CC1=C2C=C(CO)C(CO)CCC2(C)CCC1=O (stereo unspecified) | inactive | 
C=CC(C)(C)O[C@@H]1O[C@H](CO[C@@H]2OC[C@](O)(CO)[C@H]2O)[C@@H](O)[C@H](O)[C@H]1O | inactive | 
COC(=O)C1=CO[C@@H](O[C@@H]2O[C@H](CO)[C@@H](O)[C@H](O)[C@H]2O)[C@@H]2[C@@](C)(O)[C@@H](O)C[C@]12O | inactive | 
COc1cc(/C=C/C(=O)OC(C)(C)C(OC2OC(CO)C(O)C(O)C2O)C(=O)OCc2ccc(OC3OC(CO)C(O)C(O)C3O)cc2)ccc1O (stereo unspecified) | inactive | 
CCNC(=O)[C@@H]1CCCN1C(=O)[C@H](CCCN=C(N)N)NC(=O)[C@H](CC(C)C)NC(=O)[C@@H](C)NC(=O)[C@H](Cc1ccc(O)cc1)NC(=O)[C@H](CO)NC(=O)[C@H](Cc1c[nH]c2ccccc12)NC(=O)[C@H](Cc1cnc[nH]1)NC(=O)[C@@H]1CCC(=O)N1 | inactive | 
CCC(C)/C=C(C)/C=C/C1=CC2=C(Cl)C(=O)C(C)(OC(C)=O)C(=O)C2=CN1CCCC(=O)O (stereo unspecified) | inactive | 
CC(=O)N1c2ccccc2C2(O)CC3C(=O)NC(CC(C)C)C(=O)N3C12 (stereo unspecified) | inactive | 
CC(=O)c1c(O)cc2cccc3c2c1CC(C)(O)O3 (stereo unspecified) | inactive | 
C/C1=C\C[C@H](O[C@@H]2O[C@H](CO)[C@@H](O)[C@H](O)[C@H]2O)/C(C)=C/[C@H]2OC(=O)[C@H](C)[C@@H]2CC1 | inactive | 
CC(C)(O)C1CC=C(C(=O)OCC2OC(Oc3c(O)cc(C(=O)O)cc3O)C(O)C(O)C2O)CC1 (stereo unspecified) | inactive | 
C[C@@H]1C(=O)O[C@H]2[C@H]1CC[C@@]1(C)C(=O)C=C[C@](C)(O)[C@H]21 | inactive | 
